Most compounds without a hit are left out; they make up all but 9.9% or so of the library.
HPGD block = blocks human HPGD enzyme activity. P15428. purified HPGD, NADH fluorescence kinetic, PGE2 substrate. Potency, µM, most hits filed as inhibitors. actives 4.3% (n = 150,000); active means well fitted inhibition curve with a large enough effect, not every such curve was filed as active; inconclusive means small, poorly fitted or top-dose-only effect, or another doubt; inactive means no such curve, though single readings can be large or run the other way
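20 nM HPGD preincubated 15 min at room temperature with compound in 50 mM Tris-HCl pH 8, 0.01% Tween 20. Started with 1 mM NAD+ and 30 uM prostaglandin E2; NADH fluorescence (360/450 nm) read 5 times over 30-s intervals, last minus first.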
ALDH1A1 inh = inhibitors of human aldehyde dehydrogenase 1A1 | P00352 | Potency, µM (top dose mostly 75.3 µM), actives largely listed as inhibitors | actives 7.3% (n = 220,000) | Purified ALDH1A1, NADH fluorescence, propionaldehyde substrate; active means well fitted inhibition curve with a large enough effect, not every such curve was filed as active; inconclusive means small, poorly fitted or top-dose-only effect, or another doubt; inactive means no such curve, though single readings can be large or run the other way
Target sequence (P00352 whole entry, looked up): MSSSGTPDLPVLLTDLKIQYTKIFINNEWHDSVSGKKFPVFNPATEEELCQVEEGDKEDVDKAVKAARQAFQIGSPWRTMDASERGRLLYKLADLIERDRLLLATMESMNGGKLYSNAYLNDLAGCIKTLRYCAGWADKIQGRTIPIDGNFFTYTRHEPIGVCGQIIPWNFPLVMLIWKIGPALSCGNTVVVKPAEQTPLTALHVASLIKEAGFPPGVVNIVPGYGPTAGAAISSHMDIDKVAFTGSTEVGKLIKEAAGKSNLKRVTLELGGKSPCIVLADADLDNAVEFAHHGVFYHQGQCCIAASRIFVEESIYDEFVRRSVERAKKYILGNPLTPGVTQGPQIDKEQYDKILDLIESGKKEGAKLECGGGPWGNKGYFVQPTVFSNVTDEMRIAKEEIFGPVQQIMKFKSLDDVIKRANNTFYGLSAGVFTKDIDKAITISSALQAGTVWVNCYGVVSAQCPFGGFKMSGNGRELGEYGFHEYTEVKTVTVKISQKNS
JMJD2E inh = blocks human JMJD2E demethylase activity; B2RXH2; Potency, µM (series often up to 57.1 µM), hits mostly inhibitors; actives 1.6% (n = 230,000); JMJD2E catalytic domain, FDH-coupled NADH fluorescence (FDH is formaldehyde dehydrogenase); further: nearly all actives have a fitted effect of over 50% in size
Tau fluor cs = counter-screen for tau fibril formation inhibitors. tau K18 P301L Alexa594 fluorescence, heparin fibrillization. Potency, µM (titrated, usually from 57.7 µM). actives 0.93% (n = 280,000). AID 1463; further: nearly all actives have a fitted effect of over 55% in size
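Human K18 P301L tau (15 uM unlabeled plus 0.24 uM Alexa 594-labeled, final) in 100 mM sodium acetate pH 7 was mixed with compound and 20 uM heparin and incubated 6 hr at 37 C.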
Tau FP inhib = tau fibrillization inhibition (FP); P10636; K18 P301L tau heparin fibrillization, Alexa594 FP, 6 h; Potency, µM (highest dose often 57.7 µM), actives largely listed as inhibitors; actives 0.39% (n = 280,000); AID 1468; further: nearly all actives have a fitted effect of over 55% in size
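Compound effects on tau fibrillization are measured by Alexa 594 fluorescence polarization (ex 555, em 632 nm). K18 P301L tau is used at 15 uM with 0.24 uM labeled tracer, and 20 uM heparin induces aggregation over 6 hr at 37 C.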
Tau fibril ThT = tau fibrillization inhibition (ThT binding); P10636; actives 2.1% (n = 270,000); Potency, µM (series often up to 57.4 µM), usual class: inhibitors; AID 1460; recombinant tau K18 P301L, heparin-induced fibrillization, ThT fluorescence; further: nearly all actives have a fitted effect of over 55% in size
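ThT emission at 510 nm, taken 1 hr after adding 30 uM dye, quantifies aggregates formed when 20 uM heparin acts on human tau K18 P301L for 6 hr at 37 C.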
Hits are given with their value; - = inactive; ? = inconclusive; . = no result shown; [ ] = remark or other dose. Unless noted, the call rests on the fitted dose curve; in most records, active means well fitted curve in the direction sought with a large enough effect; inconclusive means small, poorly fitted or top-dose-only effect, or another doubt; inactive means no such curve, though single readings can be large; an effect the other way counts as inactive or inconclusive.

SMILES | HPGD block | ALDH1A1 inh | JMJD2E inh | Tau fluor cs | Tau FP inhib | Tau fibril ThT
CS(=O)(=O)c1ccc2nc(NC(=O)Oc3ccccc3)sc2c1 | - | 3.16µM | - | - | - | -
COc1ccc(CCNCC(O)Cn2c3ccccc3c3ccccc32)cc1OC (stereo unspecified) | . | - | - | - | - | -
CC(=O)Oc1cc2oc(=O)c3c(c2cc1Cl)CCC3 | . | ? | ? | ? | 18µM | 14µM
O=C(COC(=O)CNS(=O)(=O)/C=C/c1ccccc1)Nc1cc(S(=O)(=O)N2CCCCC2)ccc1Cl | . | - | - | - | - | -
N#Cc1c(C(F)(F)F)cc(-c2ccc(Cl)c(Cl)c2)nc1SCCN1CCOCC1 | 25µM | - | - | - | - | -
Cc1onc(-c2c(Cl)cccc2Cl)c1C(=O)NNc1ccccc1 | . | 22µM | ? | - | ? | ?
COc1ccc(/C=N\NC(=O)c2cccc(Br)c2)c(OC)c1 | . | - | - | - | - | -
CC(C)CCNC(=O)CCCCn1c(=O)[nH]c2ccsc2c1=O | . | - | - | - | - | -
Cc1nnsc1-c1nnc(SCC(=O)c2ccccc2)n1C1CC1 | . | ? | ? | - | - | -
CCNc1nc(NC(C)C)nc(ON=C(C)C)n1 | - | - | - | - | - | -
c1ccc(CCC2CCCCN2Cc2cn[nH]c2-c2cc3ccccc3o2)nc1 (stereo unspecified) | . | - | - | - | - | -
C/C(N)=C(/C#N)C(=O)CSc1nc2ccccc2c(=O)n1CCCO | - | ? | - | - | - | -
O=C(CSc1ncnc2sc3c(c12)CCCC3)c1ccco1 | ? | 22.4µM | ? | - | - | ?
Cc1ccc(C2NC(c3ccc(C)cc3)C(C)C(=O)C2C)cc1 (stereo unspecified) | . | . | - | - | - | ?
CSc1ccccc1NC(=O)CN(C)CC(=O)NCc1ccccc1 | . | 0.199µM | - | - | - | -
Cc1ccc(NC(=O)Cn2c(O)c(N=NC(=O)c3ccncc3)c3ccccc32)cc1 | . | 4.5µM | - | - | - | ?
CCOC(=O)c1c(N)sc(C(=O)OCCOC)c1C | . | 14.1µM | - | - | - | -
COCCOCC(O)CN1CCN(c2ccc(C)cc2)CC1 (stereo unspecified) | - | 11µM | - | - | - | -
CC(Oc1cccc(F)c1)c1ccnc2nc(/N=C/N(C)C)nn12 (stereo unspecified) | . | ? | ? | - | - | -
CCOC(=O)N1CCN(C(=O)c2oc(=O)c3ccccc3c2-c2ccc(C)cc2)CC1 | - | 0.014µM | - | - | - | -
COc1cccc2oc(-c3ccccc3)cc(=O)c12 | ? | ? | ? | - | - | ?
Cc1sc2ncnc(OCC(=O)N3CCN(C(=O)c4ccco4)CC3)c2c1C | . | 3.16µM | - | - | - | -
CCOC(=O)N=Nc1c(O)n(CC(=O)OC)c2ccccc12 | . | 7.1µM | - | - | - | -
Cc1ccc(NS(=O)(=O)c2ccc(-c3cc(C)no3)cc2)c(C)c1 | . | . | . | - | - | -
Oc1ccc2c(c1)OCC1(O)Cc3cc(O)c(O)cc3C21 (stereo unspecified) | ? | 28.2µM | 14.1µM | ? | ? | 22.4µM
SMILES | HPGD block | ALDH1A1 inh | JMJD2E inh | Tau fluor cs | Tau FP inhib | Tau fibril ThT
CCOC(=O)CNC(=O)c1cc(-c2ccc3c(c2)OCCO3)oc1C | - | ? | - | - | - | -
O=C(Nc1nnc(C2CC2)s1)c1n[nH]c(=O)c2ccccc12 | . | . | - | - | - | -
COc1cccc(-c2nnc3sc(CN4CCCCC4)cn23)c1 | . | . | . | - | - | -
O=C(CSc1ccccc1[N+](=O)[O-])NC1CCS(=O)(=O)C1 (stereo unspecified) | - | - | - | - | - | -
CCOC(=O)CN1C(=O)S/C(=C/C=C/c2ccc(N(C)C)cc2)C1=O | - | 25.1µM | - | - | ? | 2.24µM
CCCCN(CCCC)C(=S)N/N=C/c1c(C)[nH]n(-c2ccccc2)c1=O | - | 5µM | ? | ? | - | ?

From PubChem BioAssay
